Screening data (PubChem BioAssay)
TDP1 block: TDP1 (human) enzyme inhibition | recombinant TDP1, AlphaScreen DNA substrate cleavage | Q9NUW8 | Potency, µM (doses to about 130 µM), hits mostly inhibitors | 350,000 compounds, 0.28% hits; note: nearly all actives have a fitted effect of over 40% in size
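Here, a 5' biotin and 3' phosphotyrosine-FITC DNA oligonucleotide reports Tdp1 activity: intact substrate bridges AlphaScreen beads, while cleavage leaves a 3' phosphate and drops signal. All incubations at room temperature.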
POLB inh: blocks human DNA polymerase beta activity; Potency, µM (top dose mostly 114 µM), hits mostly inhibitors; 340,000 compounds, 1.3% hits; P06746; Pol beta primer extension/strand displacement, fluorescence kinetic
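Curves were derived by four-parameter Hill fits of normalized qHTS data. The kinetic fluorescent primer-extension read was taken at 0 and 10 min after 50 nM substrate, following a 15 min room-temperature preincubation of 10 nM enzyme with compounds.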
Pol kappa inh: blocks human DNA polymerase kappa activity. Q9UBT6. Potency, µM (top dose mostly 107 µM), most hits filed as inhibitors. 400,000 compounds, 0.53% hits. AID 588579. purified Pol kappa, fluorescent DNA synthesis assay, 10 min
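First, compounds were pin-transferred onto 10 nM Pol kappa. After 15 min at room temperature, substrate was added to 50 nM final. Fluorescence was then measured kinetically at 0 and 10 min.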
Pol eta inh: inhibitors of human DNA polymerase eta; Q9Y253; recombinant Pol eta, fluorescent DNA replication assay; Potency, µM (highest dose often 114 µM), usual class: inhibitors; 390,000 compounds, 1.2% hits; AID 588591
Target sequence (Q9Y253 whole entry, looked up): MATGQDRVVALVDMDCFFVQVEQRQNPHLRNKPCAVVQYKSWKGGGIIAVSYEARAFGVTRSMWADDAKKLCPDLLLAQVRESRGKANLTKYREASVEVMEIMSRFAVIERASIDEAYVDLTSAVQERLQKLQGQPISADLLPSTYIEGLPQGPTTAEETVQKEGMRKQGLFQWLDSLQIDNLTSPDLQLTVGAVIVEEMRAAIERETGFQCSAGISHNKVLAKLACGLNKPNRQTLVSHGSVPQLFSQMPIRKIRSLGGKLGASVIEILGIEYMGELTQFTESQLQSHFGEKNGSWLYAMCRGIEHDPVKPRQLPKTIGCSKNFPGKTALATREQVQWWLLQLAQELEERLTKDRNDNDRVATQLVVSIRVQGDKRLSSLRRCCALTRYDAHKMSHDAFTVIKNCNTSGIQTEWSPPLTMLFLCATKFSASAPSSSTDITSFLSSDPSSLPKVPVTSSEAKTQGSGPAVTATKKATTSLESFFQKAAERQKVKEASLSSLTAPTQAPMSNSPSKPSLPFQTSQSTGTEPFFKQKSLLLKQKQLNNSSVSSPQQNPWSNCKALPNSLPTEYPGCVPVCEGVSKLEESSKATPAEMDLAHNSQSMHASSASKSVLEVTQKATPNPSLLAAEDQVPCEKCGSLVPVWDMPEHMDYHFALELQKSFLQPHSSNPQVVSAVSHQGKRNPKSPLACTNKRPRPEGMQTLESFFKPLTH
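Pol eta (10 nM) was preincubated with compounds for 15 min at room temperature, after which fluorescent replication substrate (50 nM final) was added to start the reaction. Fluorescence was read kinetically at 0 and 10 min.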
POLI inh: DNA polymerase iota (human) inhibition; Pol iota fluorescent replication assay, 10 min; Potency, µM (titrated, usually from 115 µM), hits mostly inhibitors; 390,000 compounds, 1% hits
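Fluorescent replication assay read twice, at 0 min and 10 min after adding 50 nM (final) substrate. Enzyme (10 nM) and compounds were first incubated 15 min at room temperature; enzyme-free buffer wells were negative controls.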
A number is an active result; 0 = inactive; ? = inconclusive; - = no result shown; ! = not confirmed by another sample; [ ] = another dose, or the depositor's remark. Only some compounds are listed: those with a hit (about 2.4% of all), similar ones and a draw of the others. Calls come from the whole dose curve; as a rule, active = well fitted curve in the direction sought with a large enough effect; inconclusive = small, poorly fitted or top-dose-only effect, or another doubt; inactive = no such curve, though single readings can be large; an effect the other way counts as inactive or inconclusive.

SMILES	TDP1 block	POLB inh	Pol kappa inh	Pol eta inh	POLI inh
CCC1(C)OC(c2ccccc2)=C/C(=C/C=C2C(=O)NC(=O)NC2=O)O1 (stereo not drawn)	0	?	0	0	28µM
CN(C)[C@@H]1C(=O)C(C(N)=O)=C(O)[C@@]2(O)C(=O)C3=C(O)c4c(O)ccc(Cl)c4[C@@](C)(O)[C@H]3C[C@@H]12	-	0	0	0	0
COCCNC(=O)Cn1cc(/C=C2\C(=O)NC(=O)N(c3ccccc3F)C2=O)c2ccccc21	-	0	0	0	20µM
CN(C)CCNC(=S)Nc1ccccc1Cl	0	0	0	0	0
COc1ccc(CNC(=O)C2CCN(c3nc(OC)nc(OC)n3)CC2)cc1	-	0	0	0	89µM
Oc1ccccc1O	?	40µM	50µM	?	79µM
Clc1nc(Cl)nc(Nc2ccccc2Cl)n1	0	-	-	-	-
CN(C)C1C(=O)C(C(N)=O)C(=O)C2(O)C(=O)C3C(=O)c4c(O)cccc4C(C)(O)C3C(O)C12 (stereo not drawn)	?	-	2.8µM	-	-
CCCCC/C=C\C/C=C\C/C=C\C/C=C\CCCC(=O)O	0	-	13µM!	-	-
N#CC(C#N)=Cc1cccnc1	0	0	0	0	0
NC(=O)[C@H](Cc1ccccc1)NC(=O)[C@H](Cc1c[nH]c2ccccc12)NC(=O)[C@@H]1CCCN1C(=O)[C@@H](N)Cc1ccc(O)cc1	0	-	0	-	-
O=C1NC(=O)N(c2ccccc2)C(=O)/C1=C\c1ccccc1[N+](=O)[O-]	-	0	0	0	?
O=C(O)C(Cl)(Cl)Br	0	-	-	-	-
CCCCn1c(NS(=O)(=O)c2ccc(C)cc2)c(C(=O)OCC)c2nc3ccccc3nc21	0	0	0	0	2.5µM
Cc1ccc(N2C(=O)/C(=C/N3CCN(C(=O)c4ccco4)CC3)C(=O)NC2=S)cc1C	0	0	0	0	18µM
COc1ccc(CNC(=O)c2ccc(C(C)C)cc2)cc1	0	0	0	0	0
CC1CC(=O)O1 (stereo not drawn)	0	-	-	-	-
CN(CC(=O)NC(=O)NCc1ccco1)CC(=O)Nc1ccccc1Cl	0	0	?	?	50µM
C#CCO	0	-	-	-	-
NNC(N)=S	0	-	-	-	-
CCC(=O)OC1CCC2C3CCc4cc(O)ccc4C3CC[C@]12C (stereo partly drawn)	0	-	?	-	-
C=CCn1c(O)c(/C=C2/C=CC=N2)c(=O)[nH]c1=O	0	0	0	?	20µM
O=C(Cn1c(=O)oc2ccccc21)NCCc1ccccc1	-	0	0	0	0
N#CC(Cl)(Cl)Cl	0	-	-	-	-
O=c1[nH]c(=S)[nH]c(O)c1N=Nc1ccc(S(=O)(=O)N2CCc3ccccc32)cc1	0	79µM	0	0	0
